Experimental findings from PubChem BioAssay are described below.

Values without a mark were called inactive. The rule behind the calls is not given here.

The target of the assay is Pantothenate synthetase (Mycobacterium tuberculosis (strain ATCC 25618 / H37Rv)) (UniProt P9WIL5). In words: Recombinant Mtb pantothenate synthetase (PanC) inhibitors, coupled enzyme, confirmatory (AID 375).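 Note: 0% = full reaction with vehicle and 100% = no enzyme background.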 Particulars: coupled enzyme assay; at 10 µM, stronger effect = higher value.
Sequence of Pantothenate synthetase (Mycobacterium tuberculosis (strain ATCC 25618 / H37Rv)) (P9WIL5 whole entry, looked up): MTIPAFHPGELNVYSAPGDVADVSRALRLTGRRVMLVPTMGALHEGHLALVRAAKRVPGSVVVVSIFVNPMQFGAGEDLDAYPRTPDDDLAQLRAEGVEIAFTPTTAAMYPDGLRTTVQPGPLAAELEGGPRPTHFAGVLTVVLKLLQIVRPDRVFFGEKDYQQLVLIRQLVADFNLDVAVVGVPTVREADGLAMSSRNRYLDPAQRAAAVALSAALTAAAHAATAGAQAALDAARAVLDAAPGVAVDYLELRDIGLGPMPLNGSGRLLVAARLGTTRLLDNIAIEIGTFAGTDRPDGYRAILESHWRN
Turning to `c1cc(-c2nc3ccccc3o2)nc(-c2nc3ccccc3o2)c1`, the inhibition (in general, the drop in the measured response relative to a control, in per cent) is 0%.
As to `CCOC(=O)C(C(C)=O)c1nc(C)nc2c1nnn2Cc1ccccc1Cl` (stereo not given), the inhibition was 0%.
With `O=C(CSc1nnnn1-c1ccccc1)Nc1ccc(Cl)cc1` the figure was 0%.
For `COc1ccc(NC(=O)CC2Sc3ncnn3C2=O)cc1` (stereo not given), the inhibition was 0%.
On to `CC(C)c1ccc(NC(=O)CCNS(=O)(=O)c2cccc3nonc23)cc1`, for which the inhibition was 0%.
As for `O=S1(=O)Nc2c(ccc3cccnc23)-c2ccccc21`, the figure is 0%.
With `CCOCC(=O)Nc1nc2c(s1)C(=O)CC(C)(C)C2` the figure was 5%.
Take `Cc1nnc2ccc(N3CCC4(CC3)OCCO4)nn12`: the inhibition was 0%.
As for `N#CCCNCC1(c2ccccc2)CCCC1`, the figure is 7%.
With `Cc1ccc(NC(=O)CCN2CCc3ccccc3C2)cc1` the figure was 0%; with `O=C(Nc1cccnc1)Nc1ccc(F)c(Cl)c1`, 0%.
For the compound `CC1CCCN(C(=O)CN2CCN(C(=O)c3ccco3)CC2)C1` (stereo not given), the inhibition was 0%.
Turning to `COC(=O)c1ccnc(/C=N/O)c1`, the inhibition was 6%.
As for `CCOC(=O)C1CCCN(S(=O)(=O)c2cccs2)C1` (stereo not given), the figure is 6%; as for `CCCCOc1ccccc1C(=O)NCCCC(=O)O`, 0%; as for `Cc1ccc(-c2nnc3c4ccccc4c(C)nn23)cc1NC(=O)c1ccco1`, 0%.
With `c1ccc(-n2ncc3c(NC4CCCCCC4)ncnc32)cc1` the figure was 0%.
As for `CS(=O)(=O)Nc1ccc(S(=O)(=O)Nc2nccs2)cc1`, the figure is 0%; as for `CC(=O)[C@H]1[C@H](C#N)C[C@H]2[C@@H]3CC=C4C[C@@H](O)CC[C@]4(C)[C@H]3CC[C@@]21C`, 0%; as for `CCc1nnc(NC(=O)CSc2nc(-c3ccc(OC)cc3)ns2)s1`, 0%.
For `CCOC(=O)c1ccc(NS(=O)(=O)c2cccc3nsnc23)cc1`, the inhibition was 8%.
With `O=C(c1ccc(CNc2c(N3CCCC3)c(=O)c2=O)cc1)N1CCc2ccccc2C1` the figure was 1%; with `Cc1ccc2c(c1)N(CC(=O)Nc1ccc3c(c1)OCCO3)C(=O)CO2`, 0%.
With `COC(=O)C1=CN(C(C)C)C=C(C(=O)OC)C1c1cc2c(cc1Br)OCO2` the figure was 0%; with `Cc1oc(-c2ccccc2F)nc1CS(=O)(=O)CC(=O)N1CCN(Cc2ccccc2)CC1`, 0%; with `Nc1sccc1C(=O)c1ccc(Cl)cc1`, 0%.
As for `O=C(CN(c1ccc(F)cc1)S(=O)(=O)c1ccc2c(c1)OCCO2)Nc1ccc2c(c1)OCO2`, the figure is 3%; as for `O=C(NCCCn1ccnc1)c1cnn2c1NC(c1ccccc1)CC2C(F)(F)F` (stereo not given), 2%.
With `Cc1coc(NC(=O)CSc2nc(-c3ccncc3)cc(C(F)(F)F)c2C#N)n1`, the inhibition was 0%.
As for `CCN(CC)CCN1C(=O)c2oc3ccc(F)cc3c(=O)c2C1c1ccncc1` (stereo not given), the figure is 0%.
`COc1ccc(CCNC(=O)c2cnn3ccccc23)c(OC)c1OC`: the inhibition was 4%.
As for `COc1ccc(NC(=O)COc2ccccc2)c(OC)c1`, the figure is 0%.
With `CC(=O)OCC(=O)[C@@]1(O)[C@H](C)C[C@H]2[C@@H]3CCC4=CC(=O)C=C[C@]4(C)[C@@]3(F)[C@@H](O)C[C@@]21C` the figure was 4%.
With `COc1ccccc1-c1nc(C#N)c(N2CCN(c3ccccc3)CC2)o1` the figure was 0%.
For `Cc1[nH]c(=O)[nH]c(=O)c1S(=O)(=O)N1CCCC(C(=O)NCc2ccco2)C1` (stereo not given), the inhibition was 5%.
For the compound `CCCSC1=C(C#N)C(c2ccccc2OCC)CC(=O)N1` (stereo not given), the inhibition is 7%.
As for `CCOC(=O)C(C)Sc1nc2c(cnn2-c2ccc(C)cc2)c(=O)[nH]1` (stereo not given), the figure is 5%; as for `CC(=O)Nc1ccc(S(=O)(=O)N2CCC(c3nc4ccccc4[nH]3)CC2)cc1`, 0%.
In the case of `Cc1cnc(C(=O)Nc2ccc(-n3cnnn3)cc2)cn1`, the inhibition is 14%.
With `CCOC(=O)c1cccc(NC(=O)CCn2nnc3ccccc32)c1` the figure was 0%.
